Results filed as inconclusive are left out. A call without a number means that no potency is given here. Activity calls are given as the source filed them. Calls follow the shape of the full dose curve.
test: Primary qHTS for Huh7 cytotoxicity: counterscreen for inhibitors of MERS-S pseudotyped particle cell entry (AID 1479147); conditions: cell viability read-out; series mostly up to 57.1 µM

SMILES	Potency
COC(=O)Nc1nc2ccc(C(=O)c3ccccc3)cc2[nH]1	inactive
CN(C)c1ccc(O)c2c1C[C@H]1C[C@H]3[C@H](N(C)C)C(=O)C(C(N)=O)=C(O)[C@@]3(O)C(=O)C1=C2O	inactive
Cc1cc2c(s1)Nc1ccccc1N=C2N1CCN(C)CC1	inactive
C=C1C[C@@H]2[C@H](CC[C@]3(C)C(=O)CC[C@@H]23)[C@@]2(C)C=CC(=O)C=C12	inactive
COC(=O)N[C@H](C(=O)N[C@@H](Cc1ccccc1)[C@@H](O)CN(Cc1ccc(-c2ccccn2)cc1)NC(=O)[C@@H](NC(=O)OC)C(C)(C)C)C(C)(C)C	inactive
CN1CCN(C2=Nc3cc(Cl)ccc3Nc3ccccc32)CC1	inactive
CC(C(=O)O)c1cccc(C(=O)c2ccccc2)c1 (stereo not drawn)	inactive
NS(=O)(=O)c1cc2c(cc1C(F)(F)F)NCNS2(=O)=O	inactive
O=C1CCc2ccc(OCCCCN3CCN(c4cccc(Cl)c4Cl)CC3)cc2N1	inactive
COCCCC/C(=N\OCCN)c1ccc(C(F)(F)F)cc1	inactive
Cc1cccc(Nc2ccccc2C(=O)O)c1C	inactive
Cc1ccnc2c1NC(=O)c1cccnc1N2C1CC1	inactive
CC(C)(C#N)c1cc(Cn2cncn2)cc(C(C)(C)C#N)c1	inactive
CC(c1cc2ccccc2s1)N(O)C(N)=O (stereo not drawn)	inactive
Cc1nc2n(c(=O)c1CCN1CCC(c3noc4cc(F)ccc34)CC1)CCC[C@H]2O	inactive
CC(C)(C(=O)O)c1ccc(C(O)CCCN2CCC(C(O)(c3ccccc3)c3ccccc3)CC2)cc1 (stereo not drawn)	inactive
COc1nc(N)nc2c1ncn2[C@@H]1O[C@H](CO)[C@@H](O)[C@@H]1O	inactive
Cc1ccsc1C(=CCCN1CCC[C@@H](C(=O)O)C1)c1sccc1C	inactive
Cc1ccc(C(=O)c2cc(O)c(O)c([N+](=O)[O-])c2)cc1	inactive

SMILES	Potency
CN1CCC[C@@H]1Cc1c[nH]c2ccc(CCS(=O)(=O)c3ccccc3)cc12	inactive
COc1cc(NC(C)CCCN)c2ncccc2c1 (stereo not drawn)	inactive
CC(N)C12CC3CC(CC(C3)C1)C2 (stereo not drawn)	inactive
Cc1cn([C@H]2C[C@H](N=[N+]=[N-])[C@@H](CO)O2)c(=O)[nH]c1=O	inactive
O=C(c1ccccc1)c1ccc2n1CCC2C(=O)O (stereo not drawn)	inactive
Cc1nccn1CC1CCc2c(c3ccccc3n2C)C1=O (stereo not drawn)	inactive
CC(C)NC[C@@H](O)COc1ccc(CC(N)=O)cc1	inactive
CCC1C(=O)OCC1Cc1cncn1C (stereo not drawn)	inactive
CCOC(=O)[C@H](CCc1ccccc1)N[C@@H](C)C(=O)N1Cc2cc(OC)c(OC)cc2C[C@H]1C(=O)O	inactive
C=C(c1ccc(C(=O)O)cc1)c1cc2c(cc1C)C(C)(C)CCC2(C)C	inactive
Clc1ccc(COC(Cn2ccnc2)c2ccc(Cl)cc2Cl)cc1 (stereo not drawn)	inactive
NC12CC3CC(CC(C3)C1)C2	inactive
CC(=O)O[C@@]12CO[C@@H]1C[C@H](O)[C@@]1(C)C(=O)[C@H](O)C3=C(C)[C@@H](OC(=O)[C@H](O)[C@@H](NC(=O)OC(C)(C)C)c4ccccc4)C[C@@](O)([C@@H](OC(=O)c4ccccc4)[C@H]21)C3(C)C	inactive
Cc1[nH]cnc1CN1CCc2c(c3ccccc3n2C)C1=O	inactive
Cc1onc(-c2ccccc2Cl)c1C(=O)N[C@@H]1C(=O)N2[C@@H]1SC(C)(C)[C@@H]2C(=O)O	inactive
COc1ccc([C@@H]2Sc3ccccc3N(CCN(C)C)C(=O)[C@@H]2OC(C)=O)cc1	inactive
CN(C/C=C/C#CC(C)(C)C)Cc1cccc2ccccc12	inactive
CNS(=O)(=O)CCc1ccc2[nH]cc(C3CCN(C)CC3)c2c1	inactive
CC(C)C1CCC(C(=O)N[C@H](Cc2ccccc2)C(=O)O)CC1 (stereo partly drawn)	inactive

Reference: PubChem BioAssay (NCATS)
